High-throughput results from PubChem BioAssay.
A selection: hits, their analogues and other compounds. The true share with any hit is near 9.2%.
NPC1 promoter act = NPC1 promoter activation; Potency, µM (titrated, usually from 9.22 µM), hits mostly activators; Huh7 NPC1 promoter luciferase reporter, 24 h; 320,000 tested, 2.4% active; also: nearly all actives have a fitted effect of over 60% in size
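Luciferase expression driven by the NPC1 promoter was measured in stably transfected Huh7 cells after a 24 h compound incubation, using a luciferase reagent and a luminescence read.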
ELG1 genotoxic = genotoxicity induction in ELG1-luciferase HEK293T cells; HEK293T ELG1-luciferase reporter, luminescence, 16 h; Potency, µM (top dose mostly 46 µM), usual class: activators; 330,000 tested, 1.3% active; AID 504466; also: nearly all actives have a fitted effect of over 60% in size
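Quantitative HTS format in 1536-well plates. HEK293T ELG1-luciferase reporter cells receive test compound and are incubated 16 hr at 37 °C, 5% CO2; ONE-Glo added, 30 min room temperature, then luminescence read.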
SMN2 splice up = increases expression of the SMN2 splice variant; HEK293 SMN2-luciferase splicing reporter, luminescence, 30-36 h; Potency, µM (doses to about 46.1 µM), most hits filed as activators; 210,000 tested, 2.8% active; also: nearly all actives have a fitted effect of over 55% in size
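HEK293 cells carry an SMN2 […]–luciferase reporter in which exon 7 inclusion puts luciferase in frame. Cells were plated 10-12 h before compound addition, then incubated 30-36 h at 37C. ONE-Glo luminescence was read; sodium butyrate at 4.5 mM final served as control.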
ELG1 repair inh = blocks ELG1-dependent DNA repair in HEK293T cells | 330,000 tested, 2.3% active | AID 504467 | HEK293T ELG1-luciferase reporter, luminescence, 16 h; DNA damage induced by 5-fluorouridine | Potency, µM (highest dose often 46.1 µM), actives largely listed as inhibitors; also: nearly all actives have a fitted effect of over 55% in size
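5-Fluorouridine DNA damage + compound/DMSO, 2,000 cells/well, 16 h, 37 °C/5% CO2. ONE-Glo, 30 min RT, luminescence. Readout = decrease in reporter signal.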
FLuc modulator = counter-screen for miR-21 project: firefly luciferase inhibitors or activators; P08659; purified FLuc, Km substrates, luminescence inhibition; Potency, µM (titrated, usually from 57.5 µM), hits mostly inhibitors; 360,000 tested, 6.9% active; AID 588342; also: nearly all actives have a fitted effect of over 55% in size
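Biochemical qHTS of compounds, final roughly 60 µM downward over six points, against 10 nM purified firefly luciferase using Km concentrations of substrates (10 uM D-luciferin, 10 uM ATP) in Tris acetate pH 7.5 buffer; luminescence output.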
Rab9 prom act = activates the Rab9 promoter. Potency, µM (series often up to 9.22 µM), hits mostly activators. 320,000 tested, 2.8% active. Huh7 Rab9 promoter-luciferase reporter, luminescence, 24 h; also: nearly all actives have a fitted effect of over 60% in size
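Huh7 cells stably carrying a Rab9 promoter-luciferase reporter, 1500 cells per well in OP-MEM I with 10% FBS, treated with compound 24 hours at 37C. Luciferase activity read by luminescence after 10 minutes with Amplite reagent.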
ELG1 FLuc counter = luciferase inhibition in cell-free luciferin readout for ELG1 hits; 350 tested, 3% active; AID 624247; Potency, µM (doses to about 46.1 µM), most hits filed as inhibitors; cell-free firefly luciferase luminescence counter-screen, ViewLux; shares compounds with ELG1 repair inh
ELG1 Luc conf = confirmation of human ELG1-dependent DNA repair inhibitors. AID 624248. 670 tested, 68% active. Potency, µM (series often up to 46.1 µM), usual class: inhibitors. HEK293T ELG1-luciferase levels, luminescence; cells co-treated with 5-fluorouridine. shares compounds with ELG1 repair inh; also: nearly all actives have a fitted effect of over 55% in size
ELG1-Luc MMS = confirmation of human ELG1 repair inhibitors, MMS stimulated; shares compounds with ELG1 repair inh; HEK293T luciferase-tagged ELG1 level, MMS stimulated; Potency, µM (titrated, usually from 46.1 µM), hits mostly inhibitors; 670 tested, 53% active; AID 624249; also: nearly all actives have a fitted effect of over 60% in size
ELG1 5FU viab = confirmation of ELG1 repair inhibitors: viability with 5FU; shares compounds with ELG1 repair inh; cell viability with 5-FU, ELG1-dependent repair; Potency, µM (highest dose often 46.1 µM), hits mostly cytotoxic; 670 tested, under 10 active;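 also: ELG1-luc HEK293T cells cotreated with 5-fluorouridine at 10 µM final; viability measured 16 h after compound addition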
ELG1 MMS viab = confirmation of ELG1 repair inhibitors: viability with MMS. Cell viability with MMS, ELG1-dependent DNA repair. shares compounds with ELG1 repair inh. Potency, µM (series often up to 46.1 µM), usual class: cytotoxic. 670 tested, 33% active;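 also: ELG1-luc HEK293T cells co-treated with 10 µM MMS; viability read 16 h after compound addition; nearly all actives have a fitted effect of over 60% in size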
Cell viab unstim = unstimulated viability counter-screen for ELG1 repair hits | shares compounds with ELG1 repair inh | cell viability counter-screen, unstimulated, luminescence | Potency, µM (series often up to 45.9 µM), most hits filed as cytotoxic | 900 tested, 8% active | AID 624252;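 also: compound exposure lasted 16 hours before reading; nearly all actives have a fitted effect of over 55% in size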
FLuc enzyme = firefly luciferase inhibition counter-screen. shares compounds with ELG1 repair inh. purified firefly luciferase, luminescence counter-screen. Potency, µM (top dose mostly 57.5 µM), hits mostly inhibitors. 350 tested, 10% active. AID 624253
A number is an active result; 0 = inactive; ? = inconclusive; - = no result shown; [ ] = another dose, or the depositor's remark. Calls follow the shape of the dose curve; as a rule, active = well fitted curve in the direction sought with a large enough effect; inconclusive = small, poorly fitted or top-dose-only effect, or another doubt; inactive = no such curve, though single readings can be large; an effect the other way counts as inactive or inconclusive.

SMILES	NPC1 promoter act	ELG1 genotoxic	SMN2 splice up	ELG1 repair inh	FLuc modulator	Rab9 prom act	Cell viab unstim	others
O=C(NN=C1CCCC1)c1cc(-c2ccc(F)cc2)nc2ccccc12	0	0	0	?	0	0	-
OCC(O)/C=N/Nc1nc(Nc2ccccc2)nc(Nc2ccccc2)n1 (configuration not stated)	0	0	-	0	0	0	-
CC(C)(C)OC(=O)NCCC(=O)N/N=C/c1ccc2ncccc2c1	0	0	-	0	?	0	-
CC(/C=N/NC(=O)COc1ccccc1C)=N\NC(=O)COc1ccccc1C	0	0	-	0	0	0	-
COc1ccc(-c2cc(C(F)F)n3ncc(C(=O)Nc4cccc(S(=O)(=O)N5CCOCC5)c4)c3n2)cc1	0	0	0	3.7µM	0	0	0	ELG1 Luc conf=?;ELG1-Luc MMS=0;ELG1 5FU viab=0;ELG1 MMS viab=0
Cc1cn(C2OC(COC(=O)c3ccccc3)C(OC(=O)c3ccccc3)C2OC(=O)c2ccccc2)c(=O)[nH]c1=O (configuration not stated)	0	0	0	4.61µM	0	0	0	ELG1 Luc conf=3.15µM;ELG1-Luc MMS=0;ELG1 5FU viab=?;ELG1 MMS viab=?
CC(=O)c1ccc(NC(=O)CCCN2C(=O)/C(=C/C(C)=C/c3ccccc3)SC2=S)cc1	0	0	0	0	0	0	-
CC(C)(C)OC(=O)NCCCCCNC(=O)c1nc[nH]c1C(=O)NCC(=O)OCc1ccccc1	-	0	-	2.6µM	-	-	18µM	ELG1 Luc conf=7.9µM;ELG1-Luc MMS=11µM;ELG1 5FU viab=0;ELG1 MMS viab=22µM
Nc1ncnc(N2CCc3ccccc32)c1[N+](=O)[O-]	0	0	0	1.83µM	0	0	0	ELG1 Luc conf=1.58µM;ELG1-Luc MMS=7.91µM;ELG1 5FU viab=0;ELG1 MMS viab=0
O=S(=O)(c1ccc(Cl)cc1)n1nnc2ccccc21	0	0	0	0	0	0	-
Cc1ccc(Cn2ncc3c(N4CCN(CCc5ccccc5)CC4)ncnc32)cc1	0	0	-	3.7µM	0	0	?	ELG1 Luc conf=?;ELG1-Luc MMS=3.5µM;ELG1 5FU viab=0;ELG1 MMS viab=4µM
COc1cc(/C=N/NC(=O)CC2(C)OCCCO2)ccc1OCc1ccccc1	0	0	0	?	?	0	-
O=C(c1ccncc1)N1CCN(S(=O)(=O)c2ccccc2F)CC1	-	0	-	0	-	-	-
O=C(O)c1ccc(-n2cccc2/C=C2/NC(=O)N(c3ccccc3)C2=O)cc1	0	0	-	0	0	0	-
CCOC(=O)c1ccccc1NC(=O)N1CCC(CN2CCOCC2)CC1	-	-	-	-	0	-	-
Oc1ccc(/C=N/N2CCCCC2)c(O)c1O	0	0	-	0	?	0	-
CC(C)CNc1nnnc2c1sc1nc(N3CCOCC3)c3c(c12)CC(C)(C)SC3	0	0	0	4.11µM	0	0	0	ELG1 FLuc counter=0;ELG1 Luc conf=4.45µM;ELG1-Luc MMS=0;ELG1 5FU viab=?;ELG1 MMS viab=0;FLuc enzyme=0
